Data: the supplement of paper PMC10646978
± gives the standard deviation.

Assays:
Details in all cases: modulator concentration 10 µM
[1] = tested on: RAW-Dual (murine macrophage reporter line); experiment: NF-kB reporter (SEAP) activity fold change vs agonist alone; higher = enhanced NF-kB activity
Summary of the method: (§1)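 RAW-Dual murine macrophage reporter cells were seeded at 50 000 per well in 384-well plates and pre-incubated 1 hour at 37 °C with compound pin-transferred to 10 μM final. After 1 hour, a PRR agonist was added and cells incubated overnight. Supernatant NF-κB (SEAP, QUANTI-Blue, 620 nm absorbance) and IRF (Lucia luciferase, QUANTI-Luc, luminescence) signals were divided by the mean agonist-only control on the same plate to give fold change. Two replicate plates were averaged, with errors by propagation.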

[2] = tested on: RAW-Dual (murine macrophage reporter line); experiment: IRF reporter (Lucia luciferase) activity fold change vs agonist alone; higher = enhanced IRF activity
Summary of the method: as §1

[3] = tested on: RAW-Dual (murine macrophage reporter line); experiment: viability score (confluency relative to resting cells, overnight) (fraction); higher = more viable, active = viable (0.7 or more)
Summary of the method: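 RAW-Dual macrophages in 384-well plates were treated overnight with compound at 10 μM final. IncuCyte imaging recorded confluency, and IncuCyte software built two confluency masks across every imaged well. The viability score expresses confluency relative to resting cells and was judged against a cutoff, which a compound met only if both masks exceeded 70% of resting cells.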

[4] = agonist: CpG ODN 1826 0.5 ug/mL

Work on CC1=C(C(=O)Nc2cccc(C)n2)C(c2ccsc2)C2=C(CC(C)(C)CC2=O)N1 (centres undefined) yielded an NF-kB reporter [1, 4] of 1.04 ± 0.16, an NF-kB reporter ([1]; agonist: LPS 0.1 ug/mL) of 1.02 ± 0.057 and an NF-kB reporter ([1]; agonist: MPLA […]) of 0.996 ± 0.059. The IRF reporter ([2]; agonist: 3'3'-cGAMP 10 ug/mL) was 0.954 ± 0.04, the IRF reporter ([2]; agonist: LPS 0.1 ug/mL) was 1.2 ± 0.086 and the IRF reporter ([2]; agonist: MPLA […]) was 0.979 ± 0.12. The viability score [3] was 1.01 (active).

OC1(c2ccc(Cl)c(C(F)(F)F)c2)CCN(CCCC(c2ccc(F)cc2)c2ccc(F)cc2)CC1 was tested, and the NF-kB reporter [1, 4] was 0.101 ± 0.0057, the NF-kB reporter ([1]; agonist: LPS 0.1 ug/mL) was 0.173 ± 0.12 and the NF-kB reporter ([1]; agonist: MPLA […]) was 0.103 ± 0.0063. It also gave an IRF reporter ([2]; agonist: 3'3'-cGAMP 10 ug/mL) of 0.0719 ± 0.0038, an IRF reporter ([2]; agonist: LPS 0.1 ug/mL) of 0.145 ± 0.11 and an IRF reporter ([2]; agonist: MPLA […]) of 0.0408 ± 0.004. For the same molecule, the viability score [3] was 0.0235 (inactive).

Molecule Cc1ccc(C(C)C)c(Oc2ccccc2NC(=O)c2cc(I)cc(I)c2O)c1 has an NF-kB reporter [1, 4] of 0.995 ± 0.066, an NF-kB reporter ([1]; agonist: LPS 0.1 ug/mL) of 0.985 ± 0.082 and an NF-kB reporter ([1]; agonist: MPLA […]) of 0.924 ± 0.071. The IRF reporter ([2]; agonist: 3'3'-cGAMP 10 ug/mL) was 0.915 ± 0.035, the IRF reporter ([2]; agonist: LPS 0.1 ug/mL) was 1.44 ± 0.092 and the IRF reporter ([2]; agonist: MPLA […]) was 1.27 ± 0.25. The viability score [3] was 1 (active).

With COc1ccc(-c2oc(N=Cc3ccccc3O)c(C#N)c2-c2ccc(OC)cc2)cc1 the NF-kB reporter [1, 4] was 0.895 ± 0.075, the NF-kB reporter ([1]; agonist: LPS 0.1 ug/mL) was 1.21 ± 0.079 and the NF-kB reporter ([1]; agonist: MPLA […]) was 0.997 ± 0.035. For the same molecule, the IRF reporter ([2]; agonist: 3'3'-cGAMP 10 ug/mL) was 0.921 ± 0.2, the IRF reporter ([2]; agonist: LPS 0.1 ug/mL) was 1.05 ± 0.089 and the IRF reporter ([2]; agonist: MPLA […]) was 1.12 ± 0.18. The viability score [3] was 1 (active).

For Cc1ccc(C2(c3ccc(C)cc3)CC2C(=O)Nc2cccnc2)cc1 (centres undefined), the NF-kB reporter [1, 4] was 0.883 ± 0.061, the NF-kB reporter ([1]; agonist: LPS 0.1 ug/mL) was 0.985 ± 0.076 and the NF-kB reporter ([1]; agonist: MPLA […]) was 0.82 ± 0.023. The IRF reporter ([2]; agonist: 3'3'-cGAMP 10 ug/mL) was 1.02 ± 0.036, the IRF reporter ([2]; agonist: LPS 0.1 ug/mL) was 1.01 ± 0.062 and the IRF reporter ([2]; agonist: MPLA […]) was 0.91 ± 0.14. The viability score [3] was 0.998 (active).

CC(C)Oc1ccc(Br)cc1C=C(C#N)c1nn(CCO)c(N)c1C#N was tested, and the NF-kB reporter [1, 4] was 1.33 ± 0.11, the NF-kB reporter ([1]; agonist: LPS 0.1 ug/mL) was 1.16 ± 0.066 and the NF-kB reporter ([1]; agonist: MPLA […]) was 1.11 ± 0.077. It also gave an IRF reporter ([2]; agonist: 3'3'-cGAMP 10 ug/mL) of 0.91 ± 0.027, an IRF reporter ([2]; agonist: LPS 0.1 ug/mL) of 1.2 ± 0.22 and an IRF reporter ([2]; agonist: MPLA […]) of 1.03 ± 0.18. For the same molecule, the viability score [3] was 1.01 (active).

For Cc1cc(C(=O)Nc2nnc(-c3ccc(F)cc3)o2)n(C)n1, the NF-kB reporter [1, 4] was 0.915 ± 0.1, the NF-kB reporter ([1]; agonist: LPS 0.1 ug/mL) was 0.985 ± 0.084 and the NF-kB reporter ([1]; agonist: MPLA […]) was 1.1 ± 0.064. For the same molecule, the IRF reporter ([2]; agonist: 3'3'-cGAMP 10 ug/mL) was 0.929 ± 0.059, the IRF reporter ([2]; agonist: LPS 0.1 ug/mL) was 1.18 ± 0.24 and the IRF reporter ([2]; agonist: MPLA […]) was 1.22 ± 0.5. The viability score [3] was 0.873 (active).

Work on COc1cc(C(=O)Nc2ccc(-c3ccc(N4CCC(C)CC4)nn3)cc2)cc(OC)c1OC yielded an NF-kB reporter [1, 4] of 0.862 ± 0.1, an NF-kB reporter ([1]; agonist: LPS 0.1 ug/mL) of 0.879 ± 0.073 and an NF-kB reporter ([1]; agonist: MPLA […]) of 0.754 ± 0.12. It also gave an IRF reporter ([2]; agonist: 3'3'-cGAMP 10 ug/mL) of 1.02 ± 0.087, an IRF reporter ([2]; agonist: LPS 0.1 ug/mL) of 1.26 ± 0.11 and an IRF reporter ([2]; agonist: MPLA […]) of 1.59 ± 0.12. The viability score [3] was 0.913 (active).

COc1ccc(CC(=O)Nc2ccc(C)c(N3CCCCC3=O)c2)cc1OC showed an NF-kB reporter [1, 4] of 1.42 ± 0.34, an NF-kB reporter ([1]; agonist: LPS 0.1 ug/mL) of 1.18 ± 0.09 and an NF-kB reporter ([1]; agonist: MPLA […]) of 1.06 ± 0.071. It also gave an IRF reporter ([2]; agonist: 3'3'-cGAMP 10 ug/mL) of 0.937 ± 0.059, an IRF reporter ([2]; agonist: LPS 0.1 ug/mL) of 0.98 ± 0.14 and an IRF reporter ([2]; agonist: MPLA […]) of 1.06 ± 0.12. The viability score [3] was 1 (active).

Molecule Cc1cc(C(=O)NCc2sc(-c3ccccc3Cl)nc2C)c(C)o1 has an NF-kB reporter [1, 4] of 0.883 ± 0.039, an NF-kB reporter ([1]; agonist: LPS 0.1 ug/mL) of 1 ± 0.081 and an NF-kB reporter ([1]; agonist: MPLA […]) of 1.09 ± 0.061. It also gave an IRF reporter ([2]; agonist: 3'3'-cGAMP 10 ug/mL) of 0.98 ± 0.047, an IRF reporter ([2]; agonist: LPS 0.1 ug/mL) of 1.11 ± 0.25 and an IRF reporter ([2]; agonist: MPLA […]) of 1.27 ± 0.44. The viability score [3] was 0.984 (active).

Work on NC(=O)CC[C@@H](N)C(=O)O yielded an NF-kB reporter [1, 4] of 1.16 ± 0.31, an NF-kB reporter ([1]; agonist: LPS 0.1 ug/mL) of 1.05 ± 0.059 and an NF-kB reporter ([1]; agonist: MPLA […]) of 0.953 ± 0.068. For the same molecule, the IRF reporter ([2]; agonist: 3'3'-cGAMP 10 ug/mL) was 0.946 ± 0.046, the IRF reporter ([2]; agonist: LPS 0.1 ug/mL) was 1.37 ± 0.2 and the IRF reporter ([2]; agonist: MPLA […]) was 1.23 ± 0.17. For the same molecule, the viability score [3] was 1.01 (active).

With O=C(c1ccccc1)C1OC1(CBr)c1ccccc1 (centres undefined) the NF-kB reporter [1, 4] was 1.06 ± 0.06, the NF-kB reporter ([1]; agonist: LPS 0.1 ug/mL) was 0.76 ± 0.052 and the NF-kB reporter ([1]; agonist: MPLA […]) was 0.663 ± 0.039. It also gave an IRF reporter ([2]; agonist: 3'3'-cGAMP 10 ug/mL) of 0.0937 ± 0.0033, an IRF reporter ([2]; agonist: LPS 0.1 ug/mL) of 0.69 ± 0.072 and an IRF reporter ([2]; agonist: MPLA […]) of 0.913 ± 0.17. The viability score [3] was 0.833 (active).
